Most compounds without a hit are left out; they make up all but 5.3% or so of the library.
MT1-MMP txn act: activates MT1-MMP transcription; HT1080 MT1-MMP promoter luciferase reporter, luminescence, overnight; active compounds read high; activation factor at 10 µM; actives 0.16% (n = 86,000);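 active = activation factor of at least 2 for MT1-MMP transcription at 10 µM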
PostGolgi ctrl: yeast control strain growth, post-Golgi counter-screen | inhibition, % at 10 µM | actives 5% (n = 98,000) | AID 738 | efflux-deficient yeast background strain, growth absorbance A615, 16 h
Measles CPE: protection of cells from measles virus. Measles virus-infected cells, CPE protection, absorbance. protection (pct of control), % at 4 µM. actives 1.5% (n = 140,000); in the data active = protection mostly above about 24%, no sharp cut-off; inactive = mostly below about 26%
PostGolgi yeast: growth inhibition of a yeast mutant, post-Golgi transport screen | post-Golgi transport phenotypic cell assay | inhibition, % at 10 µM | actives 0.9% (n = 98,000) | AID 739;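 note: yeast cells grown in 1536-well plates; yeast grown about 18 h at 30C before absorbance read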
* hit, by the source's call. Cut-off read from the data, not from the text of the source, unless noted: active = inhibition above about 30%; inactive = the rest.

CCOc1cc(/C=N/O)cc(Br)c1OCC was read as MT1-MMP txn act 1.3 and Measles CPE 13.
Screening Cc1ccc(-c2nnc(SCC(=O)OC(C)C)n2N)cc1 returned MT1-MMP txn act 1.2, PostGolgi ctrl -2, Measles CPE 6 and PostGolgi yeast -2.
For Cc1cc(Cl)ccc1Oc1ncc(-c2ccc(Cl)cc2)cn1 the results were PostGolgi ctrl 15, Measles CPE 4 and PostGolgi yeast -12.
Screening COC(=O)c1cc2ccc(OC)c(OC)c2c(=O)s1 returned MT1-MMP txn act 0.9, PostGolgi ctrl -4, Measles CPE 24* and PostGolgi yeast -5.
CCOC(=O)c1c(C)[nH]c(C=C2C(=O)CCCC2=O)c1O was read as Measles CPE 4.
`COc1ccc(Cl)cc1C(=O)Nc1ccccc1N1CCN(C(=O)C(C)C)CC1` gave MT1-MMP txn act 1.2, PostGolgi ctrl 54*, Measles CPE 15 and PostGolgi yeast 11.
`CC1(C)NC(=O)N(CC(O)COc2ccc(N3C(=O)c4ccccc4C3=O)cc2)C1=O` (centres undefined) gave MT1-MMP txn act 1, PostGolgi ctrl 10, Measles CPE 47* and PostGolgi yeast 5.
`Cc1c(C(=O)Nc2ccc(Oc3ccccc3)cc2)sc2nc3n(c(=O)c12)CCC3` gave MT1-MMP txn act 0.9, PostGolgi ctrl 31*, Measles CPE 15 and PostGolgi yeast 15.
For CCOC(=O)C1=C(CC)Nc2ccccc2N=C1NC(=O)Nc1ccccc1OC the results were MT1-MMP txn act 1, PostGolgi ctrl 37*, Measles CPE 10 and PostGolgi yeast 8.
Screening COc1ccc(CN2CCN(c3ccccn3)CC2)c(OC)c1 returned MT1-MMP txn act 1.1, PostGolgi ctrl 0, Measles CPE 14 and PostGolgi yeast -5.
For Cc1cc2nc(C3CCN(CC4COc5ccccc5O4)CC3)[nH]c2cc1C (centres undefined) the results were MT1-MMP txn act 1, PostGolgi ctrl 34*, Measles CPE 15 and PostGolgi yeast 41*.
For Cc1ccc2cc(CN(CCO)Cc3nnnn3Cc3ccc(F)cc3)c(=O)[nH]c2c1 the results were MT1-MMP txn act 1.1, PostGolgi ctrl -5, Measles CPE 4 and PostGolgi yeast 37*.
For Cc1cc(C)c(S(C)(=O)=O)c(Oc2ccc(C(C)(C)C)cc2)n1 the results were PostGolgi ctrl 0, Measles CPE 33 and PostGolgi yeast 15.
`COc1ccc(-c2ccc(SCC(=O)N3CCCC3)nn2)cc1OC` gave MT1-MMP txn act 1.1, PostGolgi ctrl 8, Measles CPE 2 and PostGolgi yeast -6.
Screening Cc1nn(C(C)C(=O)NCc2ccccc2Cl)c(=O)c2c1sc1ccccc12 (centres undefined) returned MT1-MMP txn act 1, PostGolgi ctrl 55*, Measles CPE 8 and PostGolgi yeast -13.
Cc1nc2ccc(NS(=O)(=O)c3ccc4c(c3)OCCO4)cc2s1 was read as PostGolgi ctrl 15, Measles CPE 4 and PostGolgi yeast -1.
Screening Cc1ccc(N(C)C(=O)N2CCN(S(=O)(=O)c3ccc(C)c(C)c3)CC2)cc1 returned MT1-MMP txn act 1.1, PostGolgi ctrl 35*, Measles CPE 10 and PostGolgi yeast 8.
Cc1cccc(-c2nnc3n2N=C(c2ccccc2)CS3)c1 was read as MT1-MMP txn act 1, PostGolgi ctrl 38*, Measles CPE 8 and PostGolgi yeast -11.
`CC(C(=O)Nc1ccc(F)c(F)c1F)N(C)CC(=O)Nc1ccccc1Br` (centres undefined) gave Measles CPE 19.
`Cc1ccc(NC(=O)c2ccc(-c3nn(C)c(=O)c4ccccc34)cc2)cc1` gave MT1-MMP txn act 1.1, PostGolgi ctrl -3, Measles CPE 31 and PostGolgi yeast 3.
For CCOC(=O)CNc1nc(-c2ccncc2)nc2ccccc12 the results were MT1-MMP txn act 1, PostGolgi ctrl -1, Measles CPE -1 and PostGolgi yeast 1.
CCOc1cc(C(c2c(C)[nH][nH]c2=O)c2c(C)[nH][nH]c2=O)ccc1OCc1ccc([N+](=O)[O-])cc1 was read as MT1-MMP txn act 1.1, PostGolgi ctrl 9, Measles CPE 8 and PostGolgi yeast -7.
`CCCn1c(SCc2cc(=O)oc3ccc4ccccc4c23)n[nH]c1=O` gave MT1-MMP txn act 1.2, PostGolgi ctrl -3, Measles CPE 21 and PostGolgi yeast 30*.
`CCOc1ccc(NC(=O)CSc2nnc(Cn3cnc4ccccc43)n2C)cc1` gave MT1-MMP txn act 1.3 and Measles CPE 5.
Screening O=C(Nc1ccccc1N1CCN(C(=O)c2ccccc2)CC1)c1cc(Br)ccc1Cl returned MT1-MMP txn act 1.3, PostGolgi ctrl 31*, Measles CPE 4 and PostGolgi yeast 8.
For CCc1ccc2oc(-c3cc(N)ccc3Cl)nc2c1 the results were MT1-MMP txn act 0.6, PostGolgi ctrl 35*, Measles CPE 4 and PostGolgi yeast 1.
`O=C(CC1(O)C(=O)Nc2ccccc21)c1ccccc1` (centres undefined) gave MT1-MMP txn act 1, PostGolgi ctrl 0, Measles CPE 2 and PostGolgi yeast 0.
CC(Oc1ccc(Cl)cc1Cl)C(=O)Nn1cnnc1 (centres undefined) was read as MT1-MMP txn act 1.2 and Measles CPE 19.
`O=C(Nc1nc2ccccc2s1)C1CCCN1S(=O)(=O)c1ccc(Cl)cc1` (centres undefined) gave MT1-MMP txn act 1.7, PostGolgi ctrl 68*, Measles CPE 2 and PostGolgi yeast 0.
`O=C(CSc1nc2ccc([N+](=O)[O-])cc2[nH]1)NCCc1ccccc1` gave PostGolgi ctrl -1, Measles CPE 9 and PostGolgi yeast 16.
CCCCNC(=S)N(Cc1c(C)noc1C)c1ccccc1 was read as Measles CPE 6.
`N#CC1=C(N)OC2=C(C(=O)CCC2)C12CCC1(CC2)OCCO1` gave MT1-MMP txn act 1.2, PostGolgi ctrl 46*, Measles CPE 17 and PostGolgi yeast -7.
COc1ccc(NC(=O)/C(=C/c2cccnc2)NC(=O)c2cccs2)cc1 was read as Measles CPE 22.
CC(C)(/C=N/NC(=O)CSCc1ccccc1Cl)CCC#N was read as Measles CPE 8.
Screening O=C(CSc1ccccc1)Nc1ccncc1 returned MT1-MMP txn act 1.3, PostGolgi ctrl 2, Measles CPE 18 and PostGolgi yeast -1.
Screening COc1cc(/C=N/NC(=O)Cc2ccccc2)ccc1Oc1ccc([N+](=O)[O-])cc1[N+](=O)[O-] returned Measles CPE 43*.
Cc1ccc2nc(SCC(=O)Nc3ccc(F)c([N+](=O)[O-])c3)[nH]c2c1 was read as Measles CPE 19.
Screening O=C(Nc1ccc2oc(=O)ccc2c1)c1cccnc1Cl returned MT1-MMP txn act 1.1, PostGolgi ctrl 2, Measles CPE 19 and PostGolgi yeast 32*.
Screening COc1cc(-c2nnc(SCC(=O)/C(C#N)=C(\C)N)o2)cc(OC)c1OC returned PostGolgi ctrl 0, Measles CPE 4 and PostGolgi yeast 0.
`CC(=O)N(C)/C=C1\Sc2ccccc2C1=O` gave MT1-MMP txn act 1.1, PostGolgi ctrl 44*, Measles CPE 2 and PostGolgi yeast 5.
`COCCn1c(SCC(=O)N2CCCC2)nnc1C(C)C` gave MT1-MMP txn act 1.1, PostGolgi ctrl 9, Measles CPE 6 and PostGolgi yeast 2.
For c1cncc(CNc2ccc3c(c2)OCO3)c1 the results were MT1-MMP txn act 1.2, PostGolgi ctrl 20, Measles CPE 7 and PostGolgi yeast -3.
Cc1cc2cc(CCNC(=O)c3cccs3)c(=O)[nH]c2cc1C was read as Measles CPE 6.
Screening CN1c2ccccc2C(O)=C(C(=S)Nc2ccccc2)S1(=O)=O returned PostGolgi ctrl 20, Measles CPE 6 and PostGolgi yeast -25.
For COC(=O)[C@@H]1C[C@@H]2CC[C@@H](O)C[C@@H]2N1Cc1ccc(-c2ccccc2)cc1 the results were MT1-MMP txn act 1.1.
Screening O=[N+]([O-])c1ccc(NCCCNS(=O)(=O)c2ccccc2)c(Cl)c1 returned Measles CPE 31.
